# “And” between values parts separate entries of the source, which are not always exact repeats. Equal entries are not always repeated. The source made the active and inactive calls. Rule as the data show it, unless noted: active = parasite load remaining mostly below about 12% (no sharp cut-off); inactive = mostly above about 10%.
# Legend:
# [1] = hESC survival regulators, cell-based (AID 493140; call rule not given here;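 also: cells exposed to compounds for four days before counting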); conditions: human embryonic stem cell survival screen; stronger effect = higher value
# [2] = liver-stage malaria parasite growth inhibition, primary screen, cell-based, HepG2, luciferase luminescence, HepG2 viability (AID 624349);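 also: 100% = mean of DMSO negative control wells on the same plate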; conditions: P. berghei liver stage in HepG2, luciferase luminescence, concentration not given here; parasite load remaining: stronger effect = lower value; viability: measured here: HepG2 viability without parasites
# [3] = sensitizers of A549 cells to miR-34 induction, primary screen, imaging, A549 dox-inducible miR-34, nuclei and caspase counts (AID 1347080;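 active = compounds whose cell count with miR-34 switched on is under 0.7 times the count with it off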); conditions: A549 miR-34 inducible, Hoechst nuclei count, 48 h
# [4] = survival rescue of mitochondrial mutant cells in low glucose, primary screen, MELAS cybrids, Rieske KO mouse fibroblasts, CellTiter-Glo (AID 1508586;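 active = mean z-score across replicates of 1.96 or higher in either the MELAS or the Rieske mutant cell line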;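 also: z relative to plate mean and SD of compound and empty wells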)
# [5] = stronger effect = lower value, cell number ratio, induced over uninduced
# [6] = measured here: relative caspase fold change +Dox/-Dox
# [7] = measured here: total cells with miR-34 induction, stronger effect = lower value
# [8] = measured here: total cells without miR-34 induction
# [9] = MELAS cybrid survival, CellTiter-Glo 48 h, stronger effect = higher value
# [10] = Rieske KO mouse fibroblast survival, CellTiter-Glo 72 h
Structure (SMILES),survival [1],parasite load remaining [2],viability [2],"fold change [3, 5]","fold change [3, 6]","cell count [3, 7]","cell count [3, 8]","z-score [4, 9]","z-score [4, 10]"
OCCN1CCN(CC/C=C2/c3ccccc3Sc3ccc(Cl)cc32)CC1,0.583 (inactive),65.1% (inactive),62.7%,0.885 (inactive),0.539,7300,8250,0.382 (inactive),-0.231
C=CC[N@@+]12CC[C@]34c5ccccc5N5/C=C6\C7N(/C=C(\C53)[C@@H](C[C@@H]41)/C(=C/CO)C2)c1ccccc1[C@@]71CC[N@@+]2(CC=C)C/C(=C\CO)[C@@H]6C[C@@H]12 (some centres undefined),–,122% (inactive),74.4%,0.909 (inactive),0.771,9290,10200,0.0835 (inactive),-0.352
CC1CS(=O)(=O)CCN1N=Cc1ccc([N+](=O)[O-])o1 (centres undefined),3.75 (inactive),67.6% (inactive),75.5%,0.925 (inactive),0.621,8950,9680,-0.298 (inactive),-0.374
CN[C@@H]1[C@H](O[C@H]2[C@H](O[C@@H]3[C@@H](O)[C@H](O)[C@@H](N=C(N)N)[C@H](O)[C@H]3N=C(N)N)O[C@@H](C)[C@]2(O)CO)O[C@@H](CO)[C@H](O)[C@H]1O,13.1 (inactive),58.9% (inactive) and 103% (inactive),51% and 87.7%,0.925 (inactive),1.1,9160,9910,-0.905 (inactive),-0.0139
C=CC1=C(C(=O)O)N2C(=O)[C@@H](NC(=O)/C(=N\OCC(=O)O)c3csc(N)n3)[C@H]2SC1,–,141% (inactive),105%,0.851 (inactive),1.38,8960,10500,0.308 (inactive),0.0804
CN(C)C/C=C(\c1ccc(Br)cc1)c1cccnc1,–,45.2% (inactive),47.6%,0.924 (inactive),0.86,8480,9180,0.27 (inactive),0.193
CN[C@H](CC(C)C)C(=O)N[C@H]1C(=O)N[C@@H](CC(N)=O)C(=O)N[C@H]2C(=O)N[C@H]3C(=O)N[C@H](C(=O)N[C@H](C(=O)O)c4cc(O)cc(O)c4-c4cc3ccc4O)[C@H](O)c3ccc(c(Cl)c3)Oc3cc2cc(c3O[C@@H]2OC(CO)[C@@H](O)[C@H](O)[C@H]2O[C@H]2C[C@](C)(N)[C@H](O)[C@H](C)O2)Oc2ccc(cc2Cl)[C@H]1O (some centres undefined),–,59.3% (inactive),113%,0.843 (inactive),1.57,8980,10700,-0.371 (inactive),-0.181
C=C(NC(=O)C(=C)NC(=O)c1csc(C2=N[C@H]3c4csc(n4)[C@H]4NC(=O)c5csc(n5)[C@H]([C@@](C)(O)[C@@H](C)O)NC(=O)[C@H]5CSC(=N5)/C(=C\C)NC(=O)[C@H]([C@@H](C)O)NC(=O)c5csc(n5)[C@]3(CC2)NC(=O)[C@H](C)NC(=O)C(=C)NC(=O)[C@H](C)NC(=O)[C@H](C(C)CC)N[C@@H]2C=Cc3c([C@H](C)O)cc(nc3[C@H]2O)C(=O)O[C@@H]4C)n1)C(N)=O (some centres undefined),–,8.38% (inactive),102%,0.85 (inactive),1.56,7430,8740,5.43 (active),3.6
NC[C@@H]1O[C@H](O[C@H]2[C@@H](O)[C@H](O[C@@H]3[C@@H](O)[C@H](N)C[C@H](N)[C@H]3OC3O[C@H](CO)[C@@H](O)[C@H](O)[C@H]3N)O[C@@H]2CO)[C@H](N)[C@@H](O)[C@@H]1O (some centres undefined),–,69.5% (inactive),103%,0.833 (inactive),1.19,8720,10500,0.673 (inactive),-0.125
OC(CCN1CCCCC1)(c1ccccc1)C1C[C@@H]2C=C[C@H]1C2 (some centres undefined),–,24.7% (inactive),105%,0.888 (inactive),1.45,8210,9240,-0.0819 (inactive),-0.0447
O=C1Cc2c([nH]c3ccc(Br)cc23)-c2ncccc2N1,–,39% (inactive),165%,0.879 (inactive),0.672,2970,3380,1.05 (inactive),-2.27
CC(C)(C)NCC(O)COc1ccccc1C1CCCC1 (centres undefined),4.5 (inactive),64.8% (inactive),78.7%,0.898 (inactive),0.683,7970,8880,-0.603 (inactive),-0.983
CC1(C)S[C@@H]2[C@H](NC(=O)C(C(=O)O)c3ccsc3)C(=O)N2[C@H]1C(=O)O (some centres undefined),–,73.9% (inactive),69.2%,0.946 (inactive),0.678,9480,10000,0.609 (inactive),0.365
C/C(=C(/CCO)SSCC1CCCO1)N(C=O)Cc1cnc(C)nc1N (centres undefined),5.83 (inactive),105% (inactive),73.2%,0.933 (inactive),0.561,9240,9910,0.79 (inactive),0.563
CN[C@H]1[C@@H](O)[C@H](O[C@H]2[C@@H](O)[C@@H](OC3OC(CN)=CCC3N)[C@H](N)C[C@@H]2N)OC[C@@]1(C)O (some centres undefined),–,95.5% (inactive),113%,0.885 (inactive),1.15,9450,10700,0.354 (inactive),0.0602
Cc1cc(C=Cc2ccc3cc(N(C)C)ccc3[n+]2C)c(C)n1-c1ccccc1,2.17 (inactive),0.11% (inactive),48.8%,1.3 (inactive),1.04,2390,1840,0.882 (inactive),0.984

# Source: PubChem BioAssay
